aSyn UTR act – Activators via SNCA 5'UTR binding, MLPCN; alpha-synuclein 5'UTR reporter, activators screen; hit rate 7.1% among 300,000; AID 1814; activity score, % (tested at 7.5 µM), hits read low; in the data active = activity score below about -60%
Large screens that a line does not name were inactive. These entries were drawn from the full list.

N#Cc1ccc(/C=C(\C(=O)C(=O)O)c2ccc3ccccc3n2)cc1	aSyn UTR act -76.5
COc1ccc(CSc2nc3ccccc3[nH]2)cc1	aSyn UTR act -189
N#C/C(=N\Nc1ccccc1[N+](=O)[O-])C(=N)N1CCCCC1	aSyn UTR act -112
CS(=O)(=O)N1N=C(c2ccccc2)CC1c1ccc2c(c1)OCO2 (stereo not given)	aSyn UTR act -274.7
Nc1nccc(-c2ccc(-n3cccc3)cc2)n1	aSyn UTR act -132.1
Cc1cnn(-c2cc(N/N=C/c3ccc(F)cc3)ncn2)c1	aSyn UTR act -86
CCOC(=O)c1cnn(-c2ncnc3c2oc2ccccc23)c1N	aSyn UTR act -98
CCOC(=O)c1ccc2nc(NC(=O)c3cccs3)sc2c1	aSyn UTR act -105
Nc1cc(-c2ccccc2)ccc1O	aSyn UTR act -118
O=C(Nc1ccc(-c2nnco2)cc1)c1ccccc1	aSyn UTR act -78.3
S=C(c1ccc(-c2cccc(Cl)c2)o1)N1CCOCC1	aSyn UTR act -144
COc1ccc2cc[nH]c2c1	none
Cc1cc(NC(=O)C2CC2)ncc1NC(=O)c1ccccn1	aSyn UTR act -93
COC(=O)c1c(N)sc(C(=O)NCCc2ccccc2)c1C	none
O=C(Nc1ccc2nc(-c3cccs3)[nH]c2c1)c1cccs1	aSyn UTR act -223
C/C(=N\NC(=O)c1ccn[nH]1)c1cn(C)nc1C	aSyn UTR act -98
CC(C)c1ccc(/C=C2\SC(=O)N(CC(=O)NCCCn3ccnc3)C2=O)cc1	aSyn UTR act -110
CSC1=NC(C(Cl)(Cl)Cl)N=C(c2ccc(C)cc2)N1 (stereo not given)	none
O=C(N/N=C/c1ccc(O)cc1)c1cccc(N/N=C/c2ccc(O)cc2)c1	aSyn UTR act -108
Cc1cccc2c1-c1sc(C(=O)N3CCCCC3)cc1CO2	aSyn UTR act -100
CCc1ccc(NC(=O)Nc2ccon2)cc1	aSyn UTR act -136
Cc1ccc(CSCC(=O)Nc2ccccc2F)cc1	aSyn UTR act -81.3
Cc1cc(NC(=O)CSc2ccc(-c3ccc(Br)cc3)nn2)no1	aSyn UTR act -67
Cc1cccn2c(CN(C)CCC3CCCCO3)c(C(=O)N3CCCCC3)nc12 (stereo not given)	aSyn UTR act -69
CCOc1cc(C)c(S(=O)(=O)Nc2ccc3cn[nH]c3c2)cc1C	aSyn UTR act -74
CCCC(=O)N1CCc2cc(-c3nc(N)sc3C)ccc21	aSyn UTR act -208
COc1ccc(-c2nnn(Cc3ccccc3)n2)cc1	aSyn UTR act -168
CCOC(=O)c1ccc(NC(=O)c2nn(CC)cc2Br)cc1	aSyn UTR act -94
Cc1cccc(-n2ccnc2SCC(=O)Nc2nccs2)c1	aSyn UTR act -132.4
COc1cc(/C=N/Nc2cccc3cccnc23)cc(OC)c1O	aSyn UTR act -94
CC1CC1C(=O)OCC(=O)NC(=O)NC12CC3CC(CC(C3)C1)C2 (stereo not given)	aSyn UTR act -118
COc1ccc(-c2c(C)c3ccc(OCC(C)=O)cc3oc2=O)cc1	aSyn UTR act -141.8
CCOC(=O)N1CCN(/C=C(\C#N)c2nc3ccccc3s2)CC1	aSyn UTR act -94
COc1ccc2c(n1)Sc1nc3ccccc3nc1N2	aSyn UTR act -136.0
N/C(=N\OC(=O)c1ccco1)c1ccc(Br)cc1	aSyn UTR act -200
COc1ccc(/C(N)=N/OC(=O)c2ccco2)cc1OC	aSyn UTR act -142
Cc1ccc2nc(N/C(=N/S(=O)(=O)c3ccc(F)cc3F)c3ccccc3)sc2c1	aSyn UTR act -108
CC(=O)Nc1ccc(NC(=O)CN(c2cccc([N+](=O)[O-])c2)S(C)(=O)=O)cc1	none
O=C(O)c1ccc(NC(=S)NC(=O)c2ccc(-c3ccccc3)cc2)cc1	aSyn UTR act -96.5
CC(C)(C)c1nnc(NC(=O)c2ccc(Cl)nc2)s1	aSyn UTR act -126
CSc1ccc(C2c3[nH]c4ccccc4c3CCN2C(=O)c2cc(C)n(C)n2)cc1 (stereo not given)	aSyn UTR act -287
CSc1ccc(CNc2ccc(C)cc2)cc1	aSyn UTR act -149
COc1cccc(N2C(N)=NC(N)=NC2(C)C)c1	none
Cn1cc(/C=C/c2cc[n+](C)cc2)c2cc(Cl)ccc21	none
O=[N+]([O-])c1cccnc1Sc1ccc(Br)cc1	none
Cc1ccc(N/N=C2\CS(=O)(=O)N(C)c3ccsc32)cc1	aSyn UTR act -149
Nc1c(-c2ccccc2)cnn1-c1cccc(C(F)(F)F)c1	aSyn UTR act -204.7
COCCC1CCCCN1C(=O)c1ccc2nc(Cc3ccccc3F)oc2c1 (stereo not given)	aSyn UTR act -131.1
O=c1c2ccccc2nnn1COc1cccc2ccccc12	aSyn UTR act -147
O=[N+]([O-])c1ccccc1CSc1nnc2ccccn12	aSyn UTR act -121
COc1cc(NC(=O)C/C(C)=N/NC(=O)Cc2ccccc2)c(OC)cc1Cl	aSyn UTR act -69
C(=C\c1nc(N2CCCC2)c2ccccc2n1)/c1ccccc1	aSyn UTR act -106
Cc1noc(C)c1COc1ccc(C(=O)Nc2ncccc2O)cc1	aSyn UTR act -66.6
O=C(/C=C/c1ccco1)NC(=S)Nc1ccccn1	aSyn UTR act -127
O=C(c1cc(-c2cccc(O)c2)on1)N1CCCCCC1	aSyn UTR act -119
CCOc1ccc(C(=O)O/N=C(\N)c2ccccn2)cc1OCC	aSyn UTR act -103
COc1ccc(/C=C2\SC(=S)N(CCCC(=O)Nc3ccc(O)cc3)C2=O)cc1	none
Cc1cccc(C(=O)Nc2cccc(C(=O)N/N=C/c3ccc4c(c3)OCO4)c2)c1	aSyn UTR act -109
CSc1nnc(-c2ccccc2N=Cc2c(C)[nH]n(-c3ccc4ccccc4c3)c2=O)c(=O)[nH]1	aSyn UTR act -73
CCOc1ccc(NC(=O)CSc2nncc(=O)[nH]2)cc1	aSyn UTR act -76
C#CCn1cccc(C(=O)Nc2ccc(OC)cc2)c1=O	aSyn UTR act -63
O=C(O)c1ccc2noc(-c3ccccc3)c2c1	aSyn UTR act -119
CCOC(=O)COc1cccc2c(=O)n(CC(=O)NCc3ccccc3)ccc12	none
Cc1ccc(-n2cnc3cc(NCc4cccs4)ccc32)cc1	aSyn UTR act -94
Cc1cccc(-n2c(C)cc(C=C3C(=O)c4ccccc4C3=O)c2C)c1	aSyn UTR act -91
COc1ccc(OCc2cccc(C(=O)Nc3ccc(CN4CCCCC4)cc3)c2)cc1	aSyn UTR act -112
O=C(NCc1cccnc1)c1cc(-c2ccccc2)on1	aSyn UTR act -88.7
COc1ccc(-c2oc3ccc(N4CCOCC4)cc3c2C#CCO)cc1	aSyn UTR act -91.9
O=C(Oc1ccc(F)cc1C(=O)/C=C/c1cccs1)c1cccc([N+](=O)[O-])c1	aSyn UTR act -87
Cc1cc(Cl)c2oc(C(=O)N(C)C3CCOC3)c(C)c2c1 (stereo not given)	aSyn UTR act -108
CCOc1ccc(/C=C2/Sc3ccc(C(=O)N4CCN(C(=O)c5ccco5)CC4)cc3N(C)C2=O)cc1OC	none
Cc1nc(C)c(-c2csc(NCc3ccco3)n2)s1	aSyn UTR act -99
Cc1cccc(C)c1OCC(=O)N/N=C/c1ccc2c(c1)OCO2	aSyn UTR act -85.2
O=C(NNC(=S)Nc1ccc(Cl)cc1)c1cccs1	aSyn UTR act -125
CC(C)CCNCC(O)CON=C1c2ccccc2-c2ccccc21 (stereo not given)	none
Cc1ccc(NC(=O)C(=O)Nc2ccc(C)cn2)nc1	aSyn UTR act -66
Cc1cc(C)n2nc(-c3ccc(Br)cc3)cc2n1	aSyn UTR act -122
Cc1ccc(C(=O)CNc2ccc(C)c(Cl)c2)cc1	aSyn UTR act -68
Cc1cc(NCCN2CCOCC2)c2ccc3ccccc3c2n1	aSyn UTR act -132
COc1cc(/C=N\n2nnnc2N)ccc1OCc1ccc(F)cc1	aSyn UTR act -65.3
N#C/C(=C\c1ccc(N2CCCCC2)o1)C(=O)Nc1cccc(Br)c1	aSyn UTR act -178

Screening data as filed in PubChem.
